{"source": "the OligoGym collection", "data": [{"target": "GPS1", "assay": "pooled miR-30 sensor sort-seq; sequence = guide strand", "settings": "shRNA", "values": [{"sequence": "AAGAACAACTTGAAGGAGCTGC", "sensor-assay potency score (higher = more potent)": 0.981}, {"sequence": "TTGCTGTGTGAGTCCACACGGG", "sensor-assay potency score (higher = more potent)": -0.414}, {"sequence": "TAGCACTTGAGGGCGTTGCTGA", "sensor-assay potency score (higher = more potent)": -0.484}, {"sequence": "AACAACTTGAAGGAGCTGCTGG", "sensor-assay potency score (higher = more potent)": -0.415}, {"sequence": "TACTGTTCCAGATCCAGGCTGG", "sensor-assay potency score (higher = more potent)": 0.176}, {"sequence": "TTGCGCTGCAGCTCCTGCCGGT", "sensor-assay potency score (higher = more potent)": -0.804}, {"sequence": "TTCATCTCGTCCAGCATCTTGA", "sensor-assay potency score (higher = more potent)": -0.805}, {"sequence": "TTGACATGGATCTGGTTGCGGA", "sensor-assay potency score (higher = more potent)": -0.378}, {"sequence": "TCCAGCTCCAAGAACAACTTGA", "sensor-assay potency score (higher = more potent)": -0.994}, {"sequence": "TTGAAGGCTGCCGCCATCCTAT", "sensor-assay potency score (higher = more potent)": -1.18}]}, {"target": "GPT2", "assay": "pooled miR-30 sensor sort-seq; sequence = guide strand", "settings": "shRNA", "values": [{"sequence": "TACAGCACCTTCTTGAAGGAGT", "sensor-assay potency score (higher = more potent)": -0.472}, {"sequence": "TTCACCTTCTGCAGCACCGTTT", "sensor-assay potency score (higher = more potent)": -0.638}, {"sequence": "TTCAGGATCGTAGAAATGCCGT", "sensor-assay potency score (higher = more potent)": -0.741}, {"sequence": "TTAGCATCTTCTGGGAAGCTGG", "sensor-assay potency score (higher = more potent)": -0.879}, {"sequence": "TCTGTAACCACACTCGCCCATG", "sensor-assay potency score (higher = more potent)": -1.08}, {"sequence": "TTGATCACCTCCATGTAGCCTC", "sensor-assay potency score (higher = more potent)": 0.135}, {"sequence": "TTGGTTAAACAGGTCTTCCGTC", "sensor-assay potency score (higher = more potent)": 0.251}, {"sequence": "TCATGCAGTAGAACATGTCTGG", "sensor-assay potency score (higher = more potent)": 0.355}, {"sequence": "TTTCACCTTCTGCAGCACCGTT", "sensor-assay potency score (higher = more potent)": -1.46}, {"sequence": "TTGGCAGGAATGAAGATCCGAG", "sensor-assay potency score (higher = more potent)": -0.485}, {"sequence": "TAACAGATTCAGAGAACCCTGG", "sensor-assay potency score (higher = more potent)": 0.0686}]}]}
